Results on 100 compounds are retold here after PubChem BioAssay AID624297 (National Center for Advancing Translational Sciences (NCATS), 2012).

In all, about 340,000 compounds went through this assay and about 6,200 (1.8%) were called active. Roughly 10% stayed inconclusive and do not appear here. The full list was thinned out, with actives kept by preference. A number with no mark means an inactive call. Calls follow the shape of the dose curve; as a rule, active = well fitted activation curve with a large enough effect; inconclusive = small, poorly fitted or top-dose-only effect; inactive = no such curve, though single readings can be large or run the other way.
Potency is read from the fitted curve at half-maximal effect.

A short description of this assay: A quantitative high throughput screen for small molecules that induce DNA re-replication in SW480 colon adenocarcinoma cells. Also: nearly all actives have a fitted effect of over 55% in size. As to re-replication activation: % of control where 0% means no effect. The following applies: Hoechst DNA content imaging, 48 h; series mostly up to 46.1 µM; re-replication activation: at the top concentration. In outline:
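Hoechst fluorescence of nuclei (405 nm excitation, 500-530 nm emission) measured by plate-scanning imager after 48 hr compound exposure at 37 C; re-replication scored as increased number of nuclei with elevated intensity.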
Regarding `Cc1ccc(CC(=O)Nc2ccc(S(=O)(=O)N3CCOCC3)cc2)cc1C`, the “re-replication activation” value is -13.4%. Turning to `Cc1ccc(S(=O)(=O)CCC(=O)OCC(=O)N(C)Cc2ccccc2)cc1`, the “re-replication activation” value is -66.5%.

For `Cc1cc(NC(=O)C(C)SCC(=O)Nc2cccc(S(=O)(=O)N3CCCCCC3)c2)no1` (stereo not given), the “re-replication activation” value was -4.77%. Regarding `O=C(COC(=O)c1cccc(Cl)c1)NC(=O)NCc1ccccc1`, the “re-replication activation” value was -1.83%. The same measure, in the same setting: the value for `Oc1ccccc1CN1CCN(C(c2ccccc2)c2ccccc2)CC1` was 2.09%; that for `Cc1ccc(C(=O)NC(=S)NCCN2CCOCC2)cc1` was 0.443%. For the compound `CC1(C)N=C(N)NC(Nc2ccc(Cl)cc2)=N1`, the “re-replication activation” value was 1.78%. Same read-out and setting: then `O=C(C1CCN(Cc2ccc(Cl)cc2)CC1)N1CCN(Cc2ccc3c(c2)OCO3)CC1`, with 6.33%. Same read-out and setting: then `O=[N+]([O-])c1ccc(N2CCOCC2)cc1`, with -3.05%. As for `Cc1c(CN2CCC(CO)(CCOc3ccccc3)CC2)[nH]c2ccc(Cl)cc12`, the Potency is 14.6 µM (active).

Consider `COc1ccc(/C=N/NS(=O)(=O)c2ccc(NC(C)=O)cc2)cc1`, for which the “re-replication activation” value is 1.07%. Regarding `c1ccc(-n2nnnc2N2CCOCC2)cc1`, the “re-replication activation” value is -0.759%. Still for that read-out and setting: the value for `Nc1nonc1-n1nnc(C(=O)N/N=C/c2ccccc2O)c1CN1CCCC1` was -5.57%; that for `CC(=O)c1cc(CN2CCC(C(=O)Nc3cccc(-c4cscn4)c3)CC2)cs1` was -7.67%; that for `CCN1CCC(O)(/C=C/c2ccc(C)cc2)C(C(=O)/C=C/c2ccc(C)cc2)C1` (stereo not given) was -1.86%. In the case of `Cc1c(/C=N\NC(=O)c2cc3ccccc3o2)c2ccccc2n1C`, the Potency was 9.2 µM (active).

In the case of `C=CC[C@H](CC(=O)N(CCO)Cc1ccccc1)C(=O)N[C@@H](COC(=O)[C@@H](CC=C)Cc1ccc(F)cc1)Cc1ccccc1`, the “re-replication activation” value is 19.7%. As for `O=C1c2ccccc2C(=O)N1CCC#Cc1ccc2cc(C3(O)CCCCC3)oc(=O)c2c1`, the “re-replication activation” value is -6.42%. Still for that read-out and setting: the value for `Cc1cccc(-n2ncc3c(=O)[nH]c(SCC(=O)Nc4cc(C)on4)nc32)c1` was -3%. Consider `Cc1ccc(S(=O)(=O)Cc2cc(-c3ccc(Cl)cc3)no2)cc1`, for which the “re-replication activation” value is 22.8%. Same read-out and setting: the value for `COc1cc(OC)cc(C(=O)NCC(=O)OCC(=O)NC(C)CCc2ccccc2)c1` (stereo not given) was -29.4%; that for `CC(CNC(=O)Cn1cnc2c(OCc3ccccc3)ncnc21)c1ccccc1` (stereo not given) was 0.97%. Turning to `O=C(CN1C(=O)c2ccc([N+](=O)[O-])cc2C1=O)Nc1nnc(C2CC2)s1`, the “re-replication activation” value was -0.538%. The same measure, in the same setting: the value for `CC(C)(C)C(=O)Nc1cccc(-c2ccc[nH]2)n1` was -4.35%; that for `Oc1ccc(-c2nc3ccccc3nc2-c2ccc(O)cc2O)c(O)c1` was -1.54%. Consider `CN(CCc1ccccc1)C(=O)c1cccc(NC(=O)Cc2cccc(NC(=O)C3CCCN(C(=O)CCc4ccccc4)C3)c2)c1` (stereo not given), for which the “re-replication activation” value was 0.811%. On the same count and under the same terms, then `C=CCn1c(SCC(=O)NCC2CCCO2)nc2sc(C)c(C)c2c1=O` (stereo not given), with 0.372%; and `O=C(c1cnccn1)N1CCN(S(=O)(=O)c2cccc(Cl)c2)CC1`, with -0.271%.

Turning to `Cn1cnnc1SCc1nnc(-c2ccccc2Br)o1`, the “re-replication activation” value is -24.9%. Regarding `CC(C)C(=O)N1CCN(c2nc(-c3ccccc3)c3c(c2C#N)CC(C)(C)OC3)CC1`, the “re-replication activation” value was -7.44%.

On to `CCCCCCc1cc2cc(-c3nnc(-c4ccccc4)o3)c(=O)oc2cc1O`, for which the Potency is 3.55 µM (active).

In the case of `N#CCc1c(C#N)c(N)nc(N2CCCC2)c1C#N`, the Potency was 14.6 µM (active). For the compound `COc1ccc(COC(=O)NC(C(=O)O)c2ccccc2)cc1` (stereo not given), the “re-replication activation” value is 2.12%.

Take `CCOC(=O)c1cccc(NS(=O)(=O)c2c(C(=O)N3CCCCCC3)c(C)n(C)c2C)c1`: the “re-replication activation” value is -4.56%. As to `C=CCN1C=C(C(=O)c2ccccc2)C(=O)CC1`, the “re-replication activation” value was -47.2%. As for `COc1ccccc1NC(=O)C1=C(C)Nc2nc3ccccc3n2C1c1cccs1` (stereo not given), the Potency was 4.11 µM (active). `Cc1csc(NC(=O)c2ccc(C)s2)n1`: the “re-replication activation” value is 15.7%. On to `COc1ccccc1C(=O)NCC(=O)OCC(=O)NNC(=O)c1ccc(Br)cc1`, for which the “re-replication activation” value is 0.282%. On the same count and under the same terms, then `Cc1cc(C(=O)CCC(=O)NNC(=O)c2ccccc2O)c(C)s1`, with 3.5%. The same measure, in the same setting: the value for `Cc1nc(N)nc(Cl)c1CCC1OCCO1` was -1.39%; that for `NCCN1CCN2C(=O)CN(C(=O)c3ccccc3)CC12` (stereo not given) was -2.42%.

Consider `O=C(CN1C(=O)NC2(CCCC2)C1=O)OCCOc1ccc(F)cc1`, for which the “re-replication activation” value was -58.9%. As to `CCc1ccc(C(CNc2nc(C(F)(F)F)nc3ccccc23)N(C)C)cc1` (stereo not given), the Potency is 20.6 µM (active). `NC(=O)C1(Nc2ccc([N+](=O)[O-])cc2)CCCC1`: the “re-replication activation” value was -5.68%.

Regarding `CN(CCc1ccccc1)C(=O)c1cccc(NC(=O)Cc2ccc([N+](=O)[O-])cc2)c1`, the “re-replication activation” value was -7.8%.

As to `N#Cc1cc([N+](=O)[O-])ccc1NC(=O)COC(=O)c1cnccn1`, the “re-replication activation” value is -0.55%. As for `CCn1c(=N)c(S(=O)(=O)c2ccc(F)cc2)cc2c(=O)n3ccccc3nc21`, the Potency is 20.6 µM (active). As for `Nc1ccc2c(c1)C(O)c1ccc(Cl)cc1-2` (stereo not given), the “re-replication activation” value was 21.7%. The same measure, in the same setting: the value for `COc1ccc(NS(=O)(=O)c2ccc(N3CCOCC3)c(NC(=O)/C=C/C(=O)O)c2)cc1` was 1.18%; that for `Cc1ccc(S(=O)(=O)N2[C@@H](c3cccc4ccccc34)C(C(=O)O)=C[C@H]2C(C)(C)C)cc1` was -25.3% [at 9.22 µM]. Consider `C=CCN(CC=C)S(=O)(=O)c1ccc(C(=O)Nc2sc3c(c2C(N)=O)CCCCC3)cc1`, for which the Potency was 9.2 µM (active). For `COc1ccc(Nc2cc(=O)oc3ccccc23)cc1`, the Potency is 5.17 µM (active). In the case of `COc1cc2c(cc1OC)CN(C(=O)c1cc(=O)c3ccccc3o1)CC2`, the Potency is 13 µM (active). For `Cc1ccc(O)c(-c2cc(C(=O)Nc3c(C)n(C)n(-c4ccccc4)c3=O)[nH]n2)c1`, the Potency was 0.058 µM (active). For the compound `Cc1cccc(NC(=O)c2cc([N+](=O)[O-])ccc2N2CCN(C)CC2)c1`, the “re-replication activation” value was 0.478%. As to `Cc1cc2c(cc1C)NC1(C[C@H]3CCC(=O)N4CC[C@@H](C1)[C@@H]34)C(=NC(C)(C)CC(C)(C)C)N2` (stereo not given in full), the “re-replication activation” value was -10.5%.

As to `N#CC1(Nc2ccc(-c3ccc(Cl)cc3)cc2)CCCC1`, the “re-replication activation” value was 1.38%. Still for that read-out and setting: the value for `Cc1ccc(Br)c(NS(=O)(=O)c2cccc(C(=O)N3CCNC(=O)C3)c2)c1` was -2.86%. For the compound `Cc1cc(C)n(-c2ccc(C(=O)O)cc2[N+](=O)[O-])n1`, the “re-replication activation” value was -17%. In the case of `Cc1ccc(S(=O)(=O)N2CCN(C(=O)c3cc(S(=O)(=O)N4CCOCC4)ccc3F)CC2)cc1`, the “re-replication activation” value is 4.45%. For the compound `CCOC(=O)c1sc(NC(=O)CSc2ncccn2)c(C#N)c1C`, the Potency was 7.31 µM (active). `CCCSc1ccc([C@H]2N[C@@](Cc3ccccc3)(C(=O)OC)[C@H]3C(=O)N(C)C(=O)[C@@H]23)cc1`: the “re-replication activation” value was 2.68%. Still for that read-out and setting: the value for `O=C(NCCN1CCOCC1)c1ccc(/C=C2\Sc3ccccc3N(Cc3ccc(F)cc3)C2=O)cc1` was 662%. For the compound `COc1ccc(C)cc1NC(=O)CSc1cccc[n+]1[O-]`, the “re-replication activation” value is -10.9%. As to `CCOc1cc(C(=O)N(Cc2ccccc2)c2ccc(C)cc2)ccc1OCC(=O)N1CCOCC1`, the “re-replication activation” value was -7.41%. Still for that read-out and setting: the value for `O=C(NCCN1CCOCC1)c1cc(-c2cccs2)nc2ccccc12` was -5.04%; that for `Cc1cn(C2CC(O)C(CO)O2)c(=O)n(CCCc2ccccc2)c1=O` (stereo not given) was -5.17%. For the compound `Cc1ccc(C2=N/C(=C\c3ccc(OS(=O)(=O)c4ccc(C)cc4)cc3)C(=O)O2)cc1`, the “re-replication activation” value is -12.8%. Take `O=C(NCCc1ccccc1)c1c[nH]c2ccc(F)cc2c1=O`: the “re-replication activation” value is 2.52%. For the compound `COC(=O)c1ccc(C)c(NC(=O)Cn2c(C)csc2=O)c1`, the “re-replication activation” value was 5.59%. Same read-out and setting: then `COc1cccc(NC(=O)C2c3cc(OC)c(OC)cc3C(=O)N(C)C2c2cccnc2)c1` (stereo not given), with 2.23%. With `COc1ccc(-c2ccc(Nc3ccc(S(=O)(=O)N4CCCC4)cc3)nn2)cc1OC`, the “re-replication activation” value was 6.25%. Still for that read-out and setting: the value for `CN1CCN(S(=O)(=O)c2ccc(NC(=S)NC(=O)C3CC3)cc2)CC1` was -9.04%; that for `CCCOc1ccc(Cn2ccnc2)cc1[N+](=O)[O-]` was -3.74%. In the case of `Cc1ccc(-c2nn(-c3ccc(F)cc3)cc2C(=O)NCC(c2cccs2)N2CCOCC2)cc1` (stereo not given), the Potency is 23.1 µM (active). Turning to `COc1cccc(C(=O)NC(=O)Nc2nc(C)cc(C(F)(F)F)n2)c1`, the “re-replication activation” value is 22.9%. Regarding `CC(C)[C@@H](C(=O)OCC(=O)c1ccc2c(c1)NC(=O)CO2)N1C(=O)c2ccccc2C1=O`, the “re-replication activation” value is -4.45%. Same read-out and setting: then `Oc1ccc(Br)cc1C=Nc1ccc2[nH]ncc2c1`, with -0.677%; and `CNc1nc(-c2ccccc2)cc(-c2ccccc2)n1`, with -0.44%. On the same count and under the same terms, then `CN(C(=O)c1ccc(NC(=O)Cc2cccc(NC(=O)C3CCN(C(=O)c4ccccc4)CC3)c2)cc1)C1CC1`, with -22.3% [at 9.22 µM]; and `O=C1NC(c2ccccc2)Cc2ccncc21` (stereo not given), with -3.42%. With `CCOc1ccc2nc(NCCNS(=O)(=O)c3ccccc3)c(C#N)cc2c1`, the Potency is 18.4 µM (active). For `Cc1ccc(NC(=O)CN(C)C(=O)c2ccc(Cl)c(S(=O)(=O)NCc3ccco3)c2)cc1`, the “re-replication activation” value was -11.7%. As to `CC(OC(=O)c1ccc([N+](=O)[O-])cc1)C(=O)NCC1CCCCC1` (stereo not given), the “re-replication activation” value is -0.927%. Take `COC(=O)c1c(CCl)noc1C(=O)NC(C)C`: the Potency is 20.6 µM (active). In the case of `CCOc1ccc(CCNC(=O)COC(=O)C2CCN(S(=O)(=O)c3ccccc3)CC2)cc1OCC`, the “re-replication activation” value is -32.9%. The same measure, in the same setting: then `CCN1CCN(C(=O)CSc2ccc(C)cc2)CC1`, with -1.89%; and `O=C(NCCN1CCOCC1)c1ccc2c(c1)ncn2C1CCCC1`, with 10.1%. For `O=C1NCC(c2ccccc2)(c2ccccc2)C(=O)N1`, the “re-replication activation” value was -2.48%. On the same count and under the same terms, the value for `COCCCN1C(=O)C(=O)/C(=C(/O)c2ccc3c(c2)CC(C)O3)C1c1cccnc1` (stereo not given) was 10.1%.

As to `O=C1/C(=C\c2ccc([N+](=O)[O-])cc2)CS(=O)(=O)C/C1=C/c1ccc([N+](=O)[O-])cc1`, the Potency is 4.11 µM (active). Regarding `Cc1ccc(S(=O)(=O)N2CCN(C(=O)COC(=O)CNC(=O)c3ccc(C(C)(C)C)cc3)CC2)c(C)c1`, the “re-replication activation” value is 9.49%. Same read-out and setting: then `COc1cccc(NC(=O)COC(=O)c2ccc3ccccc3n2)c1`, with 1.57%; and `CCCOc1ccc(C(=O)CCC(=O)OC(C)C(=O)Nc2ccc(NC(C)=O)cc2)cc1` (stereo not given), with -6.44%. On to `Cc1cc(C2=NNC(=Nc3ccc(S(=O)(=O)N4CCOCC4)cc3)SC2)c(C)n1CC1CCCO1` (stereo not given), for which the Potency is 3.66 µM (active). Take `COc1ccc(C(=O)Nc2cc(S(=O)(=O)N3CCCC3)ccc2Cl)cc1`: the “re-replication activation” value was -0.541%. In the case of `Nc1cccc2c1C(=O)N(Cc1nnc(-c3ccccc3Br)o1)C2=O`, the Potency was 16.4 µM (active). Take `CCOc1ccc(NC(=O)CSc2nc3ccccc3c(=O)n2Cc2cccs2)cc1`: the Potency is 1.64 µM (active). Regarding `COC1=NC2=NCCN2C(OC)=N1`, the “re-replication activation” value is -5.59%.

For the compound `CCOC(=O)N1CCN(S(=O)(=O)c2ccc(OC)cc2)CC1`, the “re-replication activation” value is 13.6%.
